From PubChem BioAssay (NCI)
“And” between values parts separate entries of the source, which are not always exact repeats. Equal values may be shown once. Compounds without any hit were thinned out: in the full panel of roughly 83,000, 20% have a hit.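 The test compound was applied at a single concentration to cells in 96-well plates for 48 hours, and percent growth was recorded.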 The source made the active and inactive calls. How the source made its calls: active means growth percent below 10; inactive means the rest.

Columns and labels:
Experiment in all cases: NCI-60 one-dose screen, 48 h (100 = growth as untreated, 0 = no growth, -100 = all killed)
Conditions in all cases: 10 µM unless noted
HCT-15 colon = tested on: HCT-15 colon
HT29 colon = tested on: HT29 colon
SNB-75 CNS = tested on: SNB-75 CNS
SNB-19 CNS = tested on: SNB-19 CNS
U251 CNS = tested on: U251 CNS
PC-3 prostate = tested on: PC-3 prostate
SK-MEL-5 melanoma = tested on: SK-MEL-5 melanoma
UACC-62 melanoma = tested on: UACC-62 melanoma
LOX IMVI melanoma = tested on: LOX IMVI melanoma
SK-MEL-28 melanoma = tested on: SK-MEL-28 melanoma
SK-MEL-2 melanoma = tested on: SK-MEL-2 melanoma
EKVX NSCLC = tested on: EKVX NSCLC
SN12C renal = tested on: SN12C renal
UO-31 renal = tested on: UO-31 renal
TK-10 renal = tested on: TK-10 renal
ACHN renal = tested on: ACHN renal
CAKI-1 renal = tested on: CAKI-1 renal
A498 renal = tested on: A498 renal
CCRF-CEM leukemia = tested on: CCRF-CEM leukemia
MOLT-4 leukemia = tested on: MOLT-4 leukemia

Row | SMILES | growth (HCT-15 colon) | growth (HT29 colon) | growth (SNB-75 CNS) | growth (SNB-19 CNS) | growth (U251 CNS) | growth (PC-3 prostate) | growth (SK-MEL-5 melanoma) | growth (UACC-62 melanoma) | growth (LOX IMVI melanoma) | growth (SK-MEL-28 melanoma) | growth (SK-MEL-2 melanoma) | growth (EKVX NSCLC) | growth (SN12C renal) | growth (UO-31 renal) | growth (TK-10 renal) | growth (ACHN renal) | growth (CAKI-1 renal) | growth (A498 renal) | growth (CCRF-CEM leukemia) | growth (MOLT-4 leukemia)
1 | ClC/C=C/CSc1ncnc2nc[nH]c12 | 104% (inactive) and 99.7% (inactive) | 98.4% (inactive) and 95.2% (inactive) | 108% (inactive) and 92.7% (inactive) | 98.6% (inactive) and 102% (inactive) | 96.7% (inactive) and 102% (inactive) | 100% (inactive) and 98.1% (inactive) | 100% (inactive) and 112% (inactive) | 99.9% (inactive) and 103% (inactive) | 98.7% (inactive) and 97.3% (inactive) | 111% (inactive) and 101% (inactive) | 5.9% (active) and 112% (inactive) | 105% (inactive) and 104% (inactive) | 105% (inactive) and 100% (inactive) | 85.9% (inactive) and 87.1% (inactive) | 108% (inactive) | 103% (inactive) and 99.2% (inactive) | 106% (inactive) and 111% (inactive) | 91.4% (inactive) and 117% (inactive) | 90.7% (inactive) | 93.7% (inactive) and 85.3% (inactive)
2 | O=C(O)CN(CCN(CC(=O)O)CC(=O)O)CCN(CC(=O)O)CC(=O)O | 9.67% (active) and 99.9% (inactive) and 107% (inactive) | 2.39% (active) and 108% (inactive) and 94.8% (inactive) | 9.81% (active) and 87.3% (inactive) and 85.8% (inactive) | 27.6% (inactive) and 101% (inactive) and 98.6% (inactive) | 4.18% (active) and 106% (inactive) and 94.1% (inactive) | 9.35% (active) and 92.8% (inactive) and 93.5% (inactive) | 3.74% (active) and 103% (inactive) and 106% (inactive) | 8.73% (active) and 95.6% (inactive) and 101% (inactive) | -31.4% (active) and 101% (inactive) and 106% (inactive) | 24% (inactive) and 105% (inactive) and 99.4% (inactive) | -31.4% (active) and 101% (inactive) and 93.2% (inactive) | -24.9% (active) and 105% (inactive) and 111% (inactive) | 1.71% (active) and 99.1% (inactive) and 101% (inactive) | -3.87% (active) and 77.1% (inactive) and 99.1% (inactive) | -24.1% (active) and 110% (inactive) and 94% (inactive) | 97.5% (inactive) and 104% (inactive) | -7.19% (active) and 87% (inactive) | 12.7% (inactive) | 5.22% (active) and 97.7% (inactive) and 102% (inactive) | -17.3% (active) and 113% (inactive) and 96% (inactive)
3 | O=C(O)C1C2C=CC(C2)C1C(=O)O (stereo not given) | 106% (inactive) and 101% (inactive) | 94.3% (inactive) and 14.4% (inactive) and 104% (inactive) | 102% (inactive) and 61.9% (inactive) and 89% (inactive) | 99.2% (inactive) and 51.6% (inactive) and 113% (inactive) | 105% (inactive) and 19.7% (inactive) and 98.8% (inactive) | 93.6% (inactive) and 17.4% (inactive) and 98.1% (inactive) | 103% (inactive) and 23.6% (inactive) and 98.5% (inactive) | 89.8% (inactive) and 26.8% (inactive) and 104% (inactive) | 109% (inactive) and 16.9% (inactive) and 104% (inactive) | 105% (inactive) and 49.8% (inactive) and 109% (inactive) | 150% (inactive) and 57.5% (inactive) and 111% (inactive) | 120% (inactive) | 84.7% (inactive) and 24% (inactive) and 102% (inactive) | 87.9% (inactive) and 96.5% (inactive) and 94.4% (inactive) | 91.1% (inactive) and 32.5% (inactive) and 106% (inactive) | 111% (inactive) and 33.6% (inactive) and 97.6% (inactive) | 98.2% (inactive) and 7.77% (active) and 98.7% (inactive) | 96.8% (inactive) and 64.8% (inactive) and 99.2% (inactive) | 95.4% (inactive) and 25.3% (inactive) and 99.6% (inactive) | 106% (inactive) and 27.8% (inactive) and 101% (inactive)
4 | Cn1cc(-c2cc3c(Nc4ccc(CC(=O)Nc5cc(C(C)(C)C)on5)cc4)ncnc3[nH]2)cn1 | 17.5% (inactive) and 34.6% (inactive) | -8.17% (active) and -11.7% (active) | -44.8% (active) and -42.3% (active) | 2.07% (active) and 3.84% (active) | 0.087% (active) and -9.38% (active) | -21.4% (active) and 1.57% (active) | -50.7% (active) and 1.16% (active) | -77.9% (active) and -80% (active) | 1.91% (active) and 2.35% (active) | -20.2% (active) and -18.4% (active) | -60.5% (active) and -81% (active) | 6.89% (active) and 10.1% (inactive) | -10.9% (active) and -7.98% (active) | -11.4% (active) and 9.42% (active) | 0.328% (active) and -17.2% (active) | -6.75% (active) and 6.73% (active) | -10.5% (active) and 7.18% (active) | -60.1% (active) | 14.3% (inactive) and 5.35% (active) | 9.74% (active) and 5.37% (active)
5 | O=C1OC2(c3ccccc31)c1ccc(O)c(O)c1Oc1c2ccc(O)c1O | 94.5% (inactive) and 123% (inactive) | 102% (inactive) and 116% (inactive) | 101% (inactive) and 88.3% (inactive) | 110% (inactive) and 108% (inactive) | 104% (inactive) | 81% (inactive) and 89.2% (inactive) | 106% (inactive) and 100% (inactive) | 108% (inactive) and 102% (inactive) | 90.7% (inactive) and 103% (inactive) | 112% (inactive) and 117% (inactive) | 85.1% (inactive) | 105% (inactive) and 128% (inactive) | 98.8% (inactive) and 103% (inactive) | 90.2% (inactive) and 87.8% (inactive) | 105% (inactive) and 101% (inactive) | 101% (inactive) and 113% (inactive) | 104% (inactive) and 114% (inactive) | 114% (inactive) and 97.9% (inactive) | 90.8% (inactive) and 110% (inactive) | 95.4% (inactive) and 121% (inactive)
6 | Cc1cc(N=Nc2ccc(C)c(N=Nc3cc(C)c(N)cc3N)c2)c(N)cc1N | 95.9% (inactive) and 44.3% (inactive) | 92.8% (inactive) and 40.8% (inactive) | 78% (inactive) and 72.7% (inactive) | 97.7% (inactive) and 91.2% (inactive) | 97% (inactive) and 86.7% (inactive) | 64.6% (inactive) | 100% (inactive) and 78.7% (inactive) | 91.7% (inactive) and 93.9% (inactive) | 90.8% (inactive) and 82.6% (inactive) | 98.9% (inactive) and 88.4% (inactive) | 107% (inactive) | 67.1% (inactive) and 72.3% (inactive) | 95.6% (inactive) and 85.7% (inactive) | 63.9% (inactive) and 51.5% (inactive) | 93.7% (inactive) and 92.3% (inactive) | 84.4% (inactive) and 81.8% (inactive) | 78.2% (inactive) and 78.7% (inactive) | 93.8% (inactive) and 85.9% (inactive) | 84.5% (inactive) and 61.3% (inactive) | 64.4% (inactive) and 61.8% (inactive)
7 | O=C(N/N=C/c1ccc2c(c1)OCO2)c1ccncc1 | 106% (inactive) and 104% (inactive) | 101% (inactive) and 105% (inactive) | 77.9% (inactive) and 98.4% (inactive) | 111% (inactive) and 103% (inactive) | 104% (inactive) | 104% (inactive) and 88.5% (inactive) | 105% (inactive) | 91.3% (inactive) and 97.5% (inactive) | 97.4% (inactive) and 101% (inactive) | 103% (inactive) and 106% (inactive) | 110% (inactive) and 108% (inactive) | 104% (inactive) and 101% (inactive) | 94.4% (inactive) and 98.4% (inactive) | 82.8% (inactive) and 79.4% (inactive) | 91.2% (inactive) and 111% (inactive) | 107% (inactive) and 103% (inactive) | 97.2% (inactive) and 97.5% (inactive) | 98% (inactive) and 94% (inactive) | 113% (inactive) and 101% (inactive) | 133% (inactive)
